Test results published in PubChem BioAssay (NCI).
The panel holds about 83,000 compounds, 20% with a hit somewhere; the sample as a whole holds those more often.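 Compound tested at a single concentration for 48 hours in 96-well plates; a percent growth value below 10 was scored as active.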 A number with no mark means an inactive call. Active and inactive are the calls of the source.

Columns and labels:
Test in all cases: NCI-60 one-dose screen, 48 h (100 = growth as untreated, 0 = no growth, -100 = all killed)
Details in all cases: 10 µM unless noted
SR leukemia = system: SR leukemia
OVCAR-8 ovarian = system: OVCAR-8 ovarian
OVCAR-5 ovarian = system: OVCAR-5 ovarian
OVCAR-4 ovarian = system: OVCAR-4 ovarian
SK-OV-3 ovarian = system: SK-OV-3 ovarian
IGROV1 ovarian = system: IGROV1 ovarian
OVCAR-3 ovarian = system: OVCAR-3 ovarian
HS 578T breast = system: HS 578T breast
NCI/ADR-RES ovarian = system: NCI/ADR-RES ovarian

| Compound | growth (SR leukemia) | growth (OVCAR-8 ovarian) | growth (OVCAR-5 ovarian) | growth (OVCAR-4 ovarian) | growth (SK-OV-3 ovarian) | growth (IGROV1 ovarian) | growth (OVCAR-3 ovarian) | growth (HS 578T breast) | growth (NCI/ADR-RES ovarian) |
| --- | --- | --- | --- | --- | --- | --- | --- | --- | --- |
| O=C1c2c(c3c4ccccc4[nH]c3c3ccc4ccccc4c23)C(=O)N1CCN1CCNCC1 | -13.3% (active) | 34.5% | 99.5% | 12.9% | 107% | 58.1% | -47.5% (active) | 94.7% | 25.9% |
| Cn1cc(-c2ccc3nc(-c4ccc(CC(=O)ONc5cc(C(C)(C)C)on5)cc4)cnc3c2)cn1 | 15.5% | 33.7% | 66.1% | 35.4% | -17.1% (active) | 10.3% | 48% | 31% | 33.2% |
| CCn1cc(C(=O)O)c(=O)c2cc(F)c(N3CCN(CC(=O)Nc4ccc(S(=O)(=O)Nc5nccc(C)n5)cc4)C(C)C3)c(F)c21 (centres undefined) | 103% | 105% | 98.5% | 104% | 113% | 99.7% | 113% | 99.6% | 107% |
| CCOC(=O)c1nn(-c2ccc(S(N)(=O)=O)cc2)c2nc(C)cc(=O)n12 | 104% | 105% | 117% | 102% | 105% | 98.7% | 110% | 103% | 103% |
| COC(=O)[C@]12CCC(C)(C)C[C@H]1[C@H]1/C(=N/OCCc3nn[nH]n3)C[C@@H]3[C@@]4(C)CC[C@H](OC(C)=O)C(C)(C)[C@@H]4CC[C@@]3(C)[C@]1(C)CC2 | 31.8% | 29.7% | 74.4% | 25.3% | 58.7% | 30.9% | 31.8% | 48.3% | 30.1% |
| N#CSCC1CC(O)(c2ccccc2)CC(c2ccc(F)cc2)O1 (centres undefined) | -29.6% (active) | 10.3% | 85.6% | 26.1% | 52.7% | 51.1% | -79.3% (active) | -22.7% (active) | -3.67% (active) |
| CCO/C=N/C1=C(C#N)C(c2ccc(Cl)cc2)c2sc3c(F)cccc3c2O1 (centres undefined) | 36.8% | 77.8% | 89.2% | 77.6% | 81.9% | 60.7% | 25.3% | 55.6% | 39.6% |
| Cc1cc(C(=O)Nc2ncc(Cc3cccc(C(F)(F)F)c3)s2)c2ccccc2n1 | 9.35% (active) | 43.4% | 47.7% | 42.4% | 36% | 31.5% | 13.3% | -0.594% (active) | 16.4% |
| C=CCn1c(C)nc2ccc(Nc3nc(Nc4ccc5nc(C)n(CC=C)c5c4)c4ccccc4n3)cc21 | -57.2% (active) | -48.6% (active) | 25.1% | -93.3% (active) | -63.7% (active) | -47.5% (active) | -95.4% (active) | -41.4% (active) | 53.5% |
| CC(C)COc1nc2c(c(=O)n(C)c(=O)n2C)n1C | 90.8% | -6.67% (active) | 112% | 97.7% | 90.7% | 109% | 106% | 100% | 99.8% |
| COC(=O)c1cc(N=C2NC(=O)/C(=C/C=C/c3ccccc3)S2)ccc1O | 27.5% | 25.6% | 71% | 58.9% | 33.3% | 37.6% | 18.7% | 35.3% | 5.59% (active) |
| O=C(Nc1nc2cc(C(=O)N3CCN(C(c4ccccc4)c4ccccc4)CC3)ccc2o1)c1ccc(NC2CCCCC2)c([N+](=O)[O-])c1 | 49.1% | 37.8% | 72.5% | 38.8% | 73.8% | 51.1% | 52.8% | 76% | 35.3% |
| CCOC(=O)c1ccc2c(c1)nc(-c1ccccc1)n2C1CCCCC1 | 62.9% | 89.5% | 117% | 102% | 36.7% | 106% | 108% | 111% | 105% |
| COC(=O)CC[C@H](C)[C@H]1CC[C@H]2[C@@H]3CC[C@@H]4CC5(CC[C@]4(C)[C@H]3CC(=O)[C@]12C)Nc1ccccc1NC5=NC(C)(C)C (some centres undefined) | 50% | 87.5% | 89.1% | 57.5% | 97% | 93.8% | 76% | 88.7% | 94.9% |
| CCc1ccccc1-n1c(-c2ccc(OC)cc2)cc(-c2ccc(OC)cc2)c(C#N)c1=O | 98.4% | 41.7% | 92.7% | 85.9% | 54% | 85.5% | 82.2% | 17.9% | 72.4% |
| O=C(Nc1ccc(OS(=O)(=O)c2ccc(F)cc2)cc1)C1CCCCCC1 | 70.2% | 93.2% | 99.7% | 98.5% |  | 118% | 96.1% | 82.4% | 82.1% |
| CC(=O)N1N=C(c2ccc(Nc3nc(Nc4ccccc4)nc(Nc4ccccc4)n3)cc2)CC1c1ccccc1 (centres undefined) | 62.3% | 82.9% | 91.9% | 96.5% | 95.5% | 54.1% | 88.6% | 89.3% | 84.6% |
| COc1cc2oc(-c3cccc(NC(=O)c4ccccc4)c3)cc(=O)c2c(OC)c1OC | 31.6% | 61% | 100% | 81.7% | 104% | 78.4% | 84.2% | 97.2% | 74.5% |
| COC(=O)c1c(C)c2n(c1C)C(=O)C(c1ccccc1)=C2 | 102% | 79.2% | 68.9% | 71.2% | 80.8% | -8.44% (active) | 104% | 103% | 86.8% |

| Compound | growth (SR leukemia) | growth (OVCAR-8 ovarian) | growth (OVCAR-5 ovarian) | growth (OVCAR-4 ovarian) | growth (SK-OV-3 ovarian) | growth (IGROV1 ovarian) | growth (OVCAR-3 ovarian) | growth (HS 578T breast) | growth (NCI/ADR-RES ovarian) |
| --- | --- | --- | --- | --- | --- | --- | --- | --- | --- |
| CN(C)c1ccc(-c2c(C#N)c(N)nn2C(=O)c2ccc(NC(=O)c3ccccn3)cc2)cc1 | 98.6% | 98.3% | 95.7% | 105% | 108% | 79.1% | 102% | 93.9% | 96.4% |
| C#CCOC(=O)/C=C/c1cn(-c2ccccc2)nc1-c1ccc(OC)cc1 | 83.2% | 78.5% | 91% | 90.7% | 89.3% | 74% | 103% | 76.9% | 98.4% |
| CCCCCCC12CCC(=O)N1CCc1cncn12 (centres undefined) | 116% | 101% | 98.7% | 119% | 99.2% | 105% | 118% | 112% | 104% |
| COc1cc2ncnc(Nc3ccc(S(=O)(=O)Nc4cc(C)on4)cc3)c2cc1OCCCN1CCN(c2ccc(F)cc2)CC1 | 107% | 103% | 102% | 116% | 93% | 107% | 87.6% | 90.7% | 107% |
| CCOC(=O)C1=C(c2ccccc2)N=C2SC=C(c3ccc(Cl)cc3)N2C1c1ccc(Br)cc1 (centres undefined) | 74.2% | 80.3% | 94.9% | 50.5% | 82.5% | 74.5% | 67.4% | 77.9% | 83% |
| COc1ccc(C/C(C)=C(/c2ccc(OCCN(C)C)cc2)c2ccc(OC(=O)NCc3ccccc3)cc2)cc1 | -46% (active) | 77.4% | 92% | 78.4% | 81.4% | 85.3% | 63.9% | 56.2% | 77.2% |
| COc1ccc(Nc2nc(-c3cc(O)c(C)c(C)c3O)cs2)cc1 | 37.1% | 70.7% | 103% | 73.7% | 71.3% | 66.5% | 10.5% | 76.7% | 23% |
| CC(C)=CCCC(C)c1ccc(C)c2c1OCN(CCCCCO)C2 (centres undefined) | 66.6% | 90.1% | 87.4% | 95.4% | 88.8% | 90.4% | 99.7% | 81.2% | 75.9% |
| C=C1C(=O)O[C@H]2[C@H]1CC/C(Cn1cc(-c3ccccc3)nn1)=C\CC[C@@]1(C)O[C@@H]21 | 3.11% (active) | 5.7% (active) | -2.95% (active) | 35.9% | 107% | 6.52% (active) | -84.3% (active) | 81.1% | 43.6% |
| COc1ccc(Nc2ncc(Br)c(NCCCNC(=O)c3cccs3)n2)cc1 | 31.5% | 32.7% | 60.6% | 57.7% | 49.2% | 21% | 26.6% | 30.9% | 46.5% |
| N#Cc1nc(-c2ccccc2)oc1S(=O)(=O)N1CCN(c2ccccc2)CC1 | 14.7% | 81.3% | 112% | 99.5% | 105% | 78.9% | 111% | 102% | 97.5% |
| CCCCNC(=O)Oc1ccc(/C(=C(/C)Cc2ccc(OC)cc2)c2ccc(OCCN(CC)CC)cc2)cc1 | 16.7% | 86.9% | 82% | 80.3% | 97% | 93.7% | 82% | 76.9% | 91.1% |
| COc1cc2c(c(OC)c1OC)CCC(c1cccc(C(=O)Nc3cccc(Cl)c3)c1)O2 (centres undefined) | 30.5% | 75.1% |  | 70.3% | 64.9% | 63.8% | 85.3% | 80.2% | 83.8% |
| COC12C=C/C(=C(/C(=O)OCc3ccncn3)C(=O)CCCCCCCCC3(OC)C=C/C(=C(/C(=O)OCc4ccncn4)C(=O)CCCCCCCC1)O3)O2 | -15.6% (active) | 17.2% |  | 12.2% | 52.8% | -27.1% (active) | -52.4% (active) | 38% | 7.59% (active) |
| COC1=CC(c2ccc[nH]2)=N/C1=C\c1[nH]c(C)c(C)c1CCC(=O)OCc1ccccc1 | -47.1% (active) | -11.3% (active) | 7.87% (active) | 9.61% (active) |  | 0.242% (active) | -73.8% (active) | -9.2% (active) | -0.591% (active) |
| COc1cc2cc(NCc3cccc(Cl)c3)nc(C)c2cc1OC | 29.6% | 45.3% | 43.7% | 68% | 56.9% | 24.6% | 60.1% | 76.3% | 42.5% |
| CCCCCCCCCCCCCCCCOCCCOP(=O)(O)C1CCCN(O)C1=O (centres undefined) | 7.77% (active) | 23.8% | 20% | 16.5% | 34.4% | -2.28% (active) | 17.3% | 83.1% | 8.85% (active) |
| CN(C)S(=O)(=O)c1cccc(C(=O)Nc2nc(-c3ccc(F)c(F)c3)cs2)c1 | 41% | 48.9% | 86.1% | 37.2% | 108% | 41.6% | 70.8% | 107% | 22.5% |
